From PubChem BioAssay AID1259415 (National Center for Advancing Translational Sciences (NCATS), 2018)
“And” between values parts separate entries of the source, which are not always exact repeats. Equal entries are not always repeated. Hit rate of the full screen: of about 410,000 compounds, about 18,000 (4.4%) were called active. Not shown: some 7% with an inconclusive outcome. Only a selection was taken, and actives are over-represented in it overall. Values without a mark were called inactive. Cut-off read from the data, not from the text of the source: active = activity change below about -60%; inconclusive = no clear call, values can overlap the other calls; inactive = above about -39%.

Test: qHTS Assay for inhibitors of the human cytomegalovirus (HCMV)
Conditions: HFF cells, HCMV-luciferase reporter, 72 h; at 57.5 µM; stronger effect = lower value
Summary of the method: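 Luciferase read-out from HCMV-luciferase-infected HFFs (MOI 1 PFU/cell) 72 h post infection at 37C; compounds added after 16 h cell attachment; activity normalized between buffer-only basal and Salinomycin (10uM) inhibitor controls.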
% is set by controls: 0 for no effect and ±100 for the full control effect.

In order of rising activity change, negative = inhibition:
1. O=C(c1ccc(C(F)(F)F)cc1)N1CCC(c2nc(-c3ccc(S(=O)(=O)N4CCCC4)cc3)no2)CC1  -39.7%
2. C/C(=N\NC(=O)NC1CCCCC1)c1ccc(OC(F)F)cc1OC(F)F  -36.3%
3. CC(C)Nc1nc(NCCOc2ccccc2Cl)c2sccc2n1  -35.9%
4. CCOC(=O)C1CCN(c2ncnc3c2c(-c2ccccc2)cn3-c2cccc(C)c2)CC1  -35.2%
5. COc1cccc(NC(=O)Nc2ccc3c(c2)N(C)C(=O)c2ccccc2S3)c1  -33.9%
6. CCOC(=O)N1CCN(C(=O)COCc2cc(-c3ccc4c(c3)OCO4)on2)CC1  -33.7%
7. CCOc1ccccc1C(=O)Nc1ccc(S(=O)(=O)N2CCCCC2c2cccnc2)cc1 (centres undefined)  -33.6%
8. CCCCC(=O)NNC(=S)NC(=O)C(c1ccccc1)c1ccccc1  -31.6%
9. O=C(O)c1cc(S(=O)(=O)N(Cc2ccccc2)c2ccccc2)ccc1Cl  -27.4%
10. N#Cc1ccc(CSc2nnc3ccccn23)cc1  -25.8%
11. C=CCn1cc(-c2cccc(C(F)(F)F)c2)cc(C#N)c1=O  -25.4%
12. c1ccc(CSCCc2ccncc2)cc1  -24.8%
13. CCN1CCC(N(Cc2ccc(F)cc2)C(=O)Nc2cc(C)ccc2C)CC1  -23.7%
14. CCN(C(=O)COC(=O)c1cc(NS(=O)(=O)c2ccc(Cl)c([N+](=O)[O-])c2)ccc1O)C1CCCCC1  -23%
15. COc1ccc2c(c1)C=C(C(=O)NCc1cc(Br)ccc1OC)CO2  -22.6%
16. Cc1ccc(-c2nnc(Nc3ccc(OCC(N)=O)cc3)c3ccccc23)cc1S(=O)(=O)NCC1CCCO1 (centres undefined)  -19.2%
17. Cc1[nH]c2ccccc2c1C(=O)C(=O)NCc1nnnn1-c1cccc(F)c1  -19%
18. Cc1cccn2c(=O)c(C(=O)NC(C)c3ccccc3)cnc12 (centres undefined)  -18.5%
19. CCOc1ccccc1NC(=O)Cn1nnc(C(=O)Nc2ccc(C)c(C)c2)c1N  -18.4%
20. Cc1ccc(S(=O)(=O)NC(C(=O)N2CCOCCOCCOCCOCC2)c2ccccc2)cc1 (centres undefined)  -14.3%
21. COc1cccc(-c2cc3nc(NCc4ccccc4OC)n(C)c(=O)c3s2)c1  -13.2%
22. Cc1cccc(C(C)C)c1NC(=O)C(NS(=O)(=O)c1cccc2nsnc12)c1ccccc1 (centres undefined)  -12.4%
23. CCCN(CCC)CCCNC(=O)Cn1ncc2c3ccccc3n(Cc3ccccc3)c2c1=O  -11.9%
24. CCOC(=O)c1cc(NC(=O)c2ccc(F)cc2)c(=O)n2c1oc1ccccc12  -11.8%
25. Cc1c(NC(=S)NC(=O)CCc2ccccc2)c(=O)n(-c2ccccc2)n1C  -11.5%
26. CCC(=O)NC(NCC1CCCO1)C(Cl)(Cl)Cl (centres undefined)  -10.5%
27. CCO/C=C1\C(=O)N(c2ccc(OCC)cc2)C(=O)c2ccccc21  -9.21%
28. CN(CC(=O)O)S(=O)(=O)c1ccc2oc3ccccc3c2c1  -8.55%
29. COc1ccc(CNC(=O)CS(=O)Cc2nc(-c3cccc(C)c3)oc2C)cc1 (centres undefined)  -7.8%
30. COc1ccc2c(C)c(CCC(=O)NCc3ccc(OC)c(OC)c3)c(=O)oc2c1  -7.55%
31. CCc1nc2cccnc2n1-c1ccc(C(=O)O)cc1  -6.51%
32. CCOC(=O)CSC1=Nc2ccccc2C2=NC(CCC(=O)NCc3ccc(F)cc3)C(=O)N12 (centres undefined)  -5.13%
33. Cc1cc(C)c(NC(=O)CSc2nc3ccncc3[nH]2)c(C)c1  -3.75%
34. Cn1c(SCc2c(F)cccc2Cl)nnc1-c1cnccn1  -2.73%
35. Cc1ccccc1NC(=O)c1c(NC(=O)c2ccccc2F)sc2c1CCC(C)C2 (centres undefined)  -1.03%
36. Cn1c(=O)c(C(=O)O)nn(-c2ccccc2)c1=O  -0.182%
37. CCn1c(=O)cc(OCC(=O)Nc2cc(Cl)c(OC)cc2OC)c2ccccc21  0.565%
38. Cc1cc(C(=O)N2CCC(C(=O)O)CC2)c(C(F)(F)F)o1  0.635%
39. COc1cc(NC(=O)C2CC(c3ccccc3O)=NO2)c(OC)cc1Cl (centres undefined)  0.764%
40. CCOC(=O)Cn1c(=O)n(-c2ccccc2OC)c2nc(-c3cccc(F)c3)nc(C(N)=O)c21  1.14%
41. COc1ccc(-c2c(C)nn3c(N4CCC(C(=O)NCCC(C)C)CC4)cc(C)nc23)cc1OC  1.6%
42. O=C(Cc1csc(Nc2nc(=S)[nH]c3ccccc23)n1)NCCCN1CCN(c2cccc(Cl)c2)CC1  2.37%
43. Cc1ccc(-n2nc(C)c(C(=O)O)c2-n2cccc2)cc1  3.17%
44. COc1ccc(NC(=O)c2ccc3nc(C(C)C)oc3c2)cc1OC  6.52%
45. O=C(CCN1CCCCC1)N=Nc1c(O)[nH]c2ccccc12  8%
46. CCOc1ccc(Cl)cc1-c1cc(C(=O)NCc2cccs2)[nH]n1  8.26%
47. COc1ccc(C2Nc3ccccc3C(=O)N2c2ccc(Cl)cc2)cc1Cn1cc([N+](=O)[O-])cn1 (centres undefined)  8.39%
48. Cc1ccc(C)c(CN2C(=O)c3ccccc3S(=O)c3ccc(C(=O)N4CCOCC4)cc32)c1 (centres undefined)  9.82%
49. COC(=O)c1cc(S(=O)(=O)N2CCN(c3cc(C)ccc3C)CC2)c[nH]1  9.83%
50. Cc1nonc1C1CCCN1C(=O)c1cc(COc2cccc(C(F)(F)F)c2)on1 (centres undefined)  10.6%
51. Cc1ccc2[nH]c(=O)c(CN3CCCCC3)c(-c3ccccc3)c2c1  11.7%
52. C=CCC(C(=O)c1ccccc1)[N+](C)(C)CC=C (centres undefined)  12.4%
53. NS(=O)(=O)c1ccc(NC(=O)C(=O)Nc2ccc3nc4n(c(=O)c3c2)CCCCC4)cc1  13.4%
54. COc1cccc(CNc2nccn(-c3ccc(OC)c(OC)c3)c2=O)c1  13.5%
55. Cc1ccc(-n2c(C)nnc2SCC(=O)NC2CC2)cc1  17.2%
56. Cc1ccc(C)c(NC(=O)CSC2=Nc3ccccc3N=C(c3ccc(F)cc3)C2)c1  22.5%
57. CCc1nnc(SCc2nc(-c3cccc(C)c3)oc2C)c2cc3sc(C)cc3n12  22.7%
58. CCN1CCN(C(c2ccc(C)cc2)c2c(O)cc(C)n(Cc3ccco3)c2=O)CC1 (centres undefined)  25%
59. COc1ccccc1CNc1nc2ccc(Cl)cc2n2cnnc12  25.8%
60. CCOc1ccc(N2C(=O)CN(c3cccc4ccccc34)C2=S)cc1  28.1%
61. COCCN(CCOC)c1nc(N)c2c(N)nc3c(c2c1C#N)CC(=O)N3Cc1ccc(Cl)cc1  30.8%
62. COC(=O)c1cc(=O)n(-c2c(Cl)cc(C(F)(F)F)cc2Cl)[nH]1  31.8%
63. Cc1nnc(SCc2nc3ccccc3nc2C)s1  32.2%
64. O=C(Cc1ccc(F)cc1)N1CCN=C1SCc1cccc([N+](=O)[O-])c1  35.3%
65. CCOC(=O)c1c(C)n(S(=O)(=O)c2ccc(C)cc2C)c2ccc(NS(=O)(=O)c3ccc(C)cc3C)cc12  37%
66. COCC1CCCCN1C(=O)c1cc(COc2ccc(C)c(C)c2)on1 (centres undefined)  50.2%
67. Cc1[nH]c2ccccc2c1C(=O)CN1CCCC(C)C1 (centres undefined)  64%
68. O=C(O)c1cccc(N=NN2CCCCCC2)c1  134%

With Cc1ccc2c(C(=O)CN3CCCC3)c(C)[nH]c2c1 the activity change, negative = inhibition was -81.5% (active).
For N#CC(C#N)=CN=c1ccn(Cc2ccc(Cl)cc2Cl)cc1, the activity change, negative = inhibition was -94.3% (active).
For COc1ccc(C(=O)NC(=S)NNC(=O)CCc2ccccc2)cc1, the activity change, negative = inhibition was -85.4% (active).
With Cc1cccc(N2CCN(C(=O)COCc3cc(-c4ccc5c(c4)OCO5)on3)CC2)c1C the activity change, negative = inhibition was 10.8% and 0.0657%.
With CC(C)NC(=O)COCc1cc(-c2ccc3c(c2)OCO3)on1 the activity change, negative = inhibition was -102% (active).
For CCc1nnc(SCc2c(F)cccc2Cl)c2cc3sccc3n12, the activity change, negative = inhibition was -67.2% (active).
In the case of CCOc1ccc(N2C(=O)CSC2=NC#N)cc1, the activity change, negative = inhibition is reported as -101% (active).
In the case of O=[N+]([O-])c1cc(S(=O)(=O)Nc2cccc(Cl)c2)ccc1N=Nc1c(O)[nH]c2ccccc12, the activity change, negative = inhibition is reported as -78.2% (active).
With Cc1ccc(-n2c(C)cc(C(=O)CSc3nnc4ccccn34)c2C)cc1 the activity change, negative = inhibition was -86.1% (active).
In the case of CC1(Cc2cccc(C#N)c2)C(=O)Nc2ccc(-c3cccc(C(F)(F)F)c3)cc21 (centres undefined), the activity change, negative = inhibition is reported as -96.6% (active).
In the case of Cc1oc2c(c1C(=O)N1CCOCC1)C(=O)c1ccccc1C2=O, the activity change, negative = inhibition is reported as -101% (active).
For CCC(C)Cn1c(O)cc2nn(-c3nc4ccccc4s3)c(=O)c-2c1C (centres undefined), the activity change, negative = inhibition was -80.3% (active).
In the case of CCOc1ccccc1NC(=O)Cn1nnc(C(=O)NCc2cccs2)c1N, the activity change, negative = inhibition is reported as -78.3% (active).
In the case of COc1ccccc1CNc1nc(Nc2ccccc2Cl)c2sccc2n1, the activity change, negative = inhibition is reported as -67.2% (active).
With COc1cccc(CNc2nc(NCc3ccccc3OC)nc3ccsc23)c1 the activity change, negative = inhibition was -90.2% (active).
In the case of O=C(CCl)N(Cc1cccc([N+](=O)[O-])c1)c1cccc(Cl)c1, the activity change, negative = inhibition is reported as -99.6% (active).
With Cc1ccccc1Cn1c2ccccc2c2cnn(CC(=O)NCc3ccco3)c(=O)c21 the activity change, negative = inhibition was -95.6% (active).
With O=C(Cn1ncc2c3ccccc3n(Cc3ccccc3)c2c1=O)NCc1ccccn1 the activity change, negative = inhibition was -12.1% and -33.7%.
With COC(=O)[C@@H]1CCCN1C(=O)c1cc(COc2cccc3cccnc23)on1 the activity change, negative = inhibition was -61.4% (active).
For Cc1cc(C)c(SCCc2ccncc2)c(C)c1, the activity change, negative = inhibition was -63.8% (active).
With Cc1ccccc1Nc1scc(-c2ccc(Br)cc2)[n+]1-c1ccccc1C the activity change, negative = inhibition was -68.6% (active).
